# Compound activity as filed in PubChem.
# ALDH1A1 block: inhibitors of human aldehyde dehydrogenase 1A1; actives 7.3% (n = 220,000); Purified ALDH1A1, NADH fluorescence, propionaldehyde substrate; Potency, µM (titrated, usually from 75.3 µM), without a hit: at the top dose activity, negative = inhibition, hits mostly inhibitors; active = well fitted inhibition curve with a large enough effect, not every such curve was filed as active; inconclusive = small, poorly fitted or top-dose-only effect, or another doubt; inactive = no such curve, though single readings can be large or run the other way;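 note: potency is the fitted concentration of half-maximal effect; plate controls were no enzyme wells and a reference inhibitor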
# Target sequence (P00352 whole entry, looked up): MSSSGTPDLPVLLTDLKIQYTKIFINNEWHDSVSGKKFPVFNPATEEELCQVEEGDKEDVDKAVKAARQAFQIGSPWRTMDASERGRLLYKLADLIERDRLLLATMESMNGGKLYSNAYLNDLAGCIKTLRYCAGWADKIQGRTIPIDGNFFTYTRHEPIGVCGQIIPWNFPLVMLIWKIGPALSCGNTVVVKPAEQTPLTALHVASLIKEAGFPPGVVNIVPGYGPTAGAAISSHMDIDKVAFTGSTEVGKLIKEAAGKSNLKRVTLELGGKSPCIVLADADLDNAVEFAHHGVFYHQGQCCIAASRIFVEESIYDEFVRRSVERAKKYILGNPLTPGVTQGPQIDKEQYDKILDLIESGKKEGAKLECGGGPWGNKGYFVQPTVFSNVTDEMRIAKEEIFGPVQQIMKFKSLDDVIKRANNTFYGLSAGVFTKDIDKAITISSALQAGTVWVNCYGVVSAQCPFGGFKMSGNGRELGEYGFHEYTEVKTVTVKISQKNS
# HPGD block: inhibitors of human 15-hydroxyprostaglandin dehydrogenase (HPGD); Potency, µM, for inactives: at the highest dose activity change, negative = inhibition, most hits filed as inhibitors; actives 4.3% (n = 150,000); purified HPGD, NADH fluorescence kinetic, PGE2 substrate; AID 894; P15428; active = well fitted inhibition curve with a large enough effect, not every such curve was filed as active; inconclusive = small, poorly fitted or top-dose-only effect, or another doubt; inactive = no such curve, though single readings can be large or run the other way; note: potency is the fitted concentration of half-maximal effect
#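 NADH formation kinetics: reaction with 30 uM PGE2 and 1 mM NAD+ (final), 20 nM enzyme, Tris-HCl pH 8 with Tween 20, after 15 min compound preincubation at room temperature. Fluorescence change, last versus first of five reads.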
# IMPase inh: IMPase inhibition in cells | P97697 | inhibition (IP1 accumulation), % at 46.1 µM | AID 901 | CHO-M1 cells, IP1 accumulation, HTRF TR-FRET ratio | 120,000 tested, under 10 active; active = well fitted curve in the direction sought with a large enough effect in the signal ratio, not every such curve was filed as active; inconclusive = small, poorly fitted or top-dose-only effect, or a change in a side signal; inactive = no such curve, though single readings can be large or run the other way; the % refers to the signal ratio;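 note: cells stimulated with carbachol in lithium chloride buffer; plate controls were DMSO basal wells for no effect and reference inhibitor wells for full effect; higher means more IMPase inhibition seen as more IP1 and lower FRET ratio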
# Target sequence (P97697 whole entry, looked up): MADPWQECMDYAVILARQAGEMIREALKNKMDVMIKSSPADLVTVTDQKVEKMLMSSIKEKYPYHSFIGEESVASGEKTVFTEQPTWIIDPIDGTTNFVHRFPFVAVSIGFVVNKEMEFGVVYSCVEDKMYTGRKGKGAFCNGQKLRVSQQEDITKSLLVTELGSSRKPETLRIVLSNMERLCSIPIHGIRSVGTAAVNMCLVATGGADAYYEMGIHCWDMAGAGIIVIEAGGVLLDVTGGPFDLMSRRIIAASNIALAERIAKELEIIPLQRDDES
#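 CHO-M1 cells (CHO stably expressing M1 receptor), compound up to 46 uM final, stimulated with carbachol (50 uM as added) in buffer with 50mM LiCl, pH 7.4, 30 min at 37C. Cytosolic IP1 read by TR-FRET; AC50 from Hill fits.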
# PNC assembly inh: blocks assembly of the perinucleolar compartment | PC3M PTB-GFP, PNC prevalence imaging, 16 h; active compounds read low | actives 3.1% (n = 140,000) | activity change (PNC), negative = inhibition, % at 10 µM;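 active = readout at or below -70, meaning at least 70% loss of cells showing the perinucleolar compartment, a nuclear body marking cancer cells; inconclusive = readout between -30 and a set limit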;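 note: plate controls were DMSO wells for no effect and camptothecin positive control wells for full effect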
#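 Read-out is percentage of cells bearing a perinucleolar compartment, from automated 20x imaging of fixed, Hoechst-stained PC3M PTB-GFP cells. Cells were seeded 4 h, then exposed 16 h to compound (23 nl of library stock) in duplicate plates.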
# IMPase Li inh: cell-permeable IMPase inhibitors with lithium potentiation | CHO-M1 cells, IP1 TR-FRET (IP-One), carbachol + lithium | Potency, µM (highest dose often 59.4 µM), for the others: at the top dose activity, negative = IMPase inhibition, actives largely listed as inhibitors | actives 0.35% (n = 210,000) | AID 1457;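 note: IP1 builds up when IMPase is blocked and the TR-FRET signal falls; potency is the fitted concentration of half-maximal effect; plate controls were basal vehicle for no effect and high inhibitor control for full effect; nearly all actives have a fitted effect of over 50% in size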
#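 Readout is a homogeneous TR-FRET IP1 immunoassay (Ex 320, Em 665 and 620), where raised cytosolic IP1 lowers signal. Cells were CHO-M1 treated 30 min at 37C with test compounds plus a little lithium; AC50 values came from Hill-equation fitting.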
# 12-hLO inh: blocks human 12-lipoxygenase activity | P18054 | purified 12-hLO, xylenol orange hydroperoxide absorbance | Potency, µM (titrated, usually from 57.1 µM), for inactives: at the top dose activity change, negative = inhibition, hits mostly inhibitors | actives 0.12% (n = 150,000) | AID 1452; note: potency is the fitted concentration of half-maximal effect; nearly all actives have a fitted effect of over 55% in size
#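 Purified human 12hLO (150 nM), preincubated 15 min with compound, then 40 uM arachidonic acid for 30 min, room temperature, Hepes pH 7.0 with 0.01% Triton X-100. Hydroperoxide detected by ferrous iron/xylenol orange; 573/405 nm absorbance ratio gives reaction progress.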
# Numbers without * were called inactive; ? = inconclusive; · = not tested or not shown; [ ] = dose if it differs, or a comment. Sampled rows, rich in hits. Any-hit rate of the full collection: about 11%. Unless noted, calls come from the whole dose curve; as a rule, active = well fitted curve in the direction sought with a large enough effect; inconclusive = small, poorly fitted or top-dose-only effect, or another doubt; inactive = no such curve, though single readings can be large; an effect the other way counts as inactive or inconclusive. Unless noted, % is set by controls: 0 for no effect and ±100 for the full control effect.
SMILES,ALDH1A1 block,HPGD block,IMPase inh,PNC assembly inh,IMPase Li inh,12-hLO inh
O=c1[nH]c(-c2cccnc2)nc2ccccc12,12%,18µM*,-12,?,0%,-1%
COc1ccc(C(=O)Oc2coc(CSc3nnc(NC(=O)c4cccs4)s3)cc2=O)cc1,?,-30%,·,?,-2%,1%
O=C(NC1CCCC1)c1nc2c(nnn2Cc2ccccc2Cl)c(=O)[nH]1,-2%,?,0,20,12%[38.3 µM],2%
O=C(O)C1CCN(C(=O)CSc2nc3ccccc3s2)CC1,-16%,·,·,·,-12%,·
O=C(C[N+]1(CC#Cc2ccccc2)CCOCC1)c1ccccc1,4.5µM*,·,·,·,15%,·
CCOc1ccc(OCc2cccc(C(=O)N3CCCCCC3)c2)cc1,35µM*,·,·,·,6%,·
Cc1ccc(NC(=O)C2CC(=O)N(c3ccc(OC(C)C)cc3)C2)cc1 (stereo not given),·,·,-5,·,·,·
O=C(CN1CCCC1)Nc1ccc(F)cc1,25µM*,·,·,·,3%,·
CCOC(=O)c1c(-c2ccc(C)o2)csc1NC(=O)CN1CCCCC1,?,·,·,·,14%,·
Cc1ccc(S(=O)(=O)NNC(=O)c2sc3nc(C)cc(C)c3c2-n2cccc2)cc1,0.14µM*,-5%,-1[1.84 µM],-90*,25%[38.3 µM],-16%
NC(=O)C1=C[C@H](c2ccc(Br)cc2)C[C@H](OCc2ccc(CO)cc2)O1,?,·,·,·,-12%,·
COc1cc(/C=N/NC(=O)CSc2cc(C)c(Br)cc2C)ccc1O,0%,-13%,3,16,42%[38.3 µM],-8%
O=C1/C(=C/c2cccnc2)Oc2cc(OS(=O)(=O)c3ccccc3)ccc21,3.2µM*,?,7,-16,46%[38.3 µM],-7%
CCN(CC)S(=O)(=O)c1ccc(N2CCOCC2)c(NC(=O)c2cccc3ccccc23)c1,13µM*,-18%,·,?,4%,-4%
CCC(C)O (stereo not given),5%,-7%,·,·,15%,-2%
CC(=O)Nc1ccc(SCC(=O)c2cc(C)n(CC(F)(F)F)c2C)cc1,20µM*,-16%,17,34,33%[38.3 µM],3%
Cc1cccc(CCNC(=O)C2CCCN(S(=O)(=O)c3cccc4nsnc34)C2)c1 (stereo not given),3%,-20%,1,-95*,22%,12%
O=C(CCc1ccccc1)Nc1cc2c(cc1Cl)OCCO2,2%,?,·,-109*,2%,-1%
CCOC(=O)CNS(=O)(=O)c1cc(-c2nnc(Nc3cccc(O)c3)c3ccccc23)ccc1C,·,·,6,·,·,·
CCC(=O)[C@@]1(O)C(=O)N2C(=C3C(=O)OCCC31)N(Cc1ccccc1)C(C)=C(C(=O)OC)C2c1ccccc1 (stereo not given in full),11%[13.5 µM],·,·,·,·,·
O=C1CC(C(=O)N2CCN(c3ccc(F)cc3)CC2)CN1CCc1ccccc1 (stereo not given),-11%,-7%,-1,11,1%[38.3 µM],11%
Cc1[nH]c(=O)[nH]c(=O)c1/C=N/NC(=O)[C@H](C)NC(=O)OC(C)(C)C,0%,-12%,-5,-106*,-3%[38.3 µM],3%
Cc1cc(/C=N/n2cnnc2)c(C)n1-c1ccc(C(=O)O)cc1,-12%,-16%,4,0,1%[38.3 µM],-1%
O=C(Nc1ccc2[nH]c(=S)sc2c1)Nc1ccccc1F,1µM*,·,·,·,·,·
O=C(Nc1nccs1)c1ccc(Br)o1,?,25µM*,-4,-100*,6%,4%
SMILES,ALDH1A1 block,HPGD block,IMPase inh,PNC assembly inh,IMPase Li inh,12-hLO inh
COCC(=O)Nc1ccccc1C(=O)Nc1ccc(OC)cc1,1%,-8%,4,11,32µM*,0%
CCCN(CCC)CC(O)CN(c1ccccc1)S(=O)(=O)c1ccc(C)cc1 (stereo not given),15%,-5%,6,?,6%[38.3 µM],0%
COc1ccc(-n2c(Cn3nnc4ccccc43)n[nH]c2=S)cc1,6%,-13%,·,?,3%,1%
O=C1[C@@H]2[C@H]3[C@H](O)[C@H](O)C/C(=N/OC[C@@H](O)COCc4ccco4)[C@@H]3CC[C@H]2C(=O)N1c1ccc(F)cc1F,3%[13.5 µM],·,·,·,·,·
CC(C)(C)NC(=O)CSc1nncn1NCc1c(Cl)cccc1Cl,-3%,-9%,8,-100*,13%,-4%
CC1CN(C)C(c2ccccc2)C(C)C12NC(=O)NC2=O (stereo not given),7.1µM*,-13%,6,8,-15%[38.3 µM],-11%
Cn1c(-c2ccc3c(c2)OCO3)cnc1NCc1ccc(Cl)cc1,?,?,8,?,32%[38.3 µM],?
COCCn1c(=O)c(-c2cccc(C#N)c2)nc2cnc(N3CCOCC3)nc21,?,·,·,·,-1%,·
CN(Cc1ccco1)C(=O)C(Cc1ccccc1)NS(=O)(=O)c1ccc2c(c1)CCC(=O)N2 (stereo not given),25µM*,-6%,-2,-81*,?,-1%
CCOC(=O)c1c(/N=C/c2ccccc2O)sc2c1CCC2,-16%,·,-13,-28,·,-4%
CCN(CC(=O)NC(c1ccccc1)c1ccccc1)Cc1nc2ccccc2c(=O)[nH]1,18µM*,-18%,2,22,7%[38.3 µM],-8%
Cc1cc(-c2ccc(N=Nc3cc(S(=O)(=O)O)c4ccccc4c3N)c(C)c2)ccc1N=Nc1cc(S(=O)(=O)O)c2ccccc2c1N,?,?,·,·,-2%,?
CCOC(=O)N1CCN(C(=O)C(=O)NN)CC1,13µM*,·,·,·,8%,·
CCCCCCNc1nc(-c2ccc(OC)cc2)c(CCC(=O)O)s1,22µM*,?,-3,1,-2%,-7%
O=C(O)CCCN1C(=O)/C(=C/c2ccc(-c3nc4ccccc4s3)o2)SC1=S,?,18µM*,4,41,15%,2%
CC(=O)N1CCc2cc(S(=O)(=O)NCCCN3CCN(Cc4ccccc4)CC3)ccc21,-6%,-2%,-1,-29,5%[38.3 µM],4%
CCCCCCCCCCCCCCCC(=O)NC[C@@H](COP(=O)([O-])OCC[N+](C)(C)C)OCC,·,·,9,·,·,18%
CCC(C)NC(=O)CN(c1ccc(OC)cc1)S(=O)(=O)c1ccc(NC(C)=O)cc1 (stereo not given),?,-9%,-7,-127*,-29%[38.3 µM],1%
O=C(CNC(=O)c1ccco1)OCc1ccc(C(=O)c2ccccc2)cc1,-5%,·,·,·,1%,·
Cc1ccc(C2OCC3(CO2)COC(c2ccc(C)cc2)OC3)cc1 (stereo not given),2%,-8%,·,?,-2%,0%
O[C@@H](c1cc(C(F)(F)F)nc2c(Cl)cc(Cl)cc12)C1CCCCN1 (stereo not given in full),2%[13.5 µM],-8%,·,·,-2%,·
Cc1cc(=O)oc2cc(O)cc(O)c12,?,?,·,·,-13%,-4%
Cc1ccc(S(=O)(=O)Cn2nnnc2CN2CCOCC2)cc1,-15%,-3%,8,?,12%[38.3 µM],-6%
Cc1noc(C)c1S(=O)(=O)N1CCc2nc(-c3ccccc3)c3c(c2C1)CO[C@@H](C)C3,0%[13.5 µM],-17%,·,·,7%,5%[11.4 µM]
